The whole screen tested about 190,000 compounds, of which about 360 (0.19%) were called active. Not shown: some 2% with an inconclusive outcome. The sample holds actives, similar compounds and a random draw of the others, so the mix is not that of the screen. Unmarked numbers belong to inactive results.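 The calls were made as follows: active = GTP binding activity at least 20 points away from 100%, either lowered or raised; inconclusive = signal likely due to the compound's own green fluorescence; inactive = the rest.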
What follows are molecules tested against Ras-related protein Rab-2A (Canis lupus familiaris) (UniProt P61105) (assay: Rab2 wt fluorescent GTP binding changes, either direction – biochemical, dog, bead-based flow cytometry, multiplex, primary screen (AID 760;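 also: 0% = beads with excess unlabeled GTP and 100% = no-compound control corrected for plate trend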)). Conditions: GST-Rab2 wt beads, Bodipy-GTP binding, at 10 µM.

| Structure (SMILES) | GTP binding activity |
| --- | --- |
| Cc1ccc(NC(=S)NC(=O)c2ccc(-c3ccccc3)cc2)c(C)c1 | 97% |
| COC(=O)c1cc2n(n1)CCCNC2=O | 100% |
| CCOC(=O)c1sc(NC(=O)CSc2n[nH]c(CC)n2)nc1C | 97% |
| CCOC(=O)c1sc(NC(=O)c2cc(S(=O)(=O)N3CCOCC3)ccc2C)nc1C | 98% |
| O=C(NNC(=S)NC(=O)c1cn(-c2ccccc2)nc1-c1ccccc1)c1ccncc1 | 90% |
| COc1ccc(-n2c(C)nn(CC3CC3)c2=O)cc1 | 100% |
| COCCN(CCOC)S(=O)(=O)c1ccc(C(=O)Nc2nc3c(s2)CCc2ccccc2-3)cc1 | 102% |
| CCOc1ccc(N2C(=O)CN(c3cccc4ccccc34)C2=S)cc1 | 99% |
| CC1COc2ccccc2N1C(=O)c1cccnc1Cl (stereo not given) | 99% |
| S=C(NCc1ccc2c(c1)OCO2)NCc1ccco1 | 101% |
| Cc1c(Br)ccc(NC(=O)COc2ccccc2C(N)=O)c1C | 102% |
| COc1cc(OC)c(C(=O)N2CCCC2)cc1OC | 98% |
| CSc1ncccc1C(=O)NC1CCCCCC1 | 99% |
| O=S(=O)(NCc1ccccc1)c1ccc(S(=O)(=O)N2CCCC2)cc1 | 100% |
| Cn1nnnc1SCC(=O)Nc1nc2ccccc2s1 | 97% |
| COC(=O)C1=C(C)NC(=O)/C1=C/c1ccc(CNS(=O)(=O)c2ccc(C)cc2)o1 | 100% |
| CN(C)CC(C)(C)CNC(=O)c1cc(Br)cc(Br)c1O | 95% |
| CSCC(=O)N1CCCC(C(=O)c2cc(F)ccc2F)C1 (stereo not given) | 97% |
| CCOC(=O)c1ccc(N/C(=N/S(=O)(=O)c2ccccc2)c2ccccc2)cc1 | 95% |
| Cc1cc(C)n(-c2nc(C(F)(F)F)nc3ccccc23)n1 | 96% |
| Cc1cccc(NC(=O)CSc2nc3[nH]ncc3c(=O)[nH]2)c1 | 94% |
| O=C(Nc1nnc(C2CC2)s1)C1=NN(C2CCS(=O)(=O)C2)C(=O)CC1 (stereo not given) | 96% |
| CSc1nsc(SC)c1NC(=O)OC1CCCCC1 | 31% (active) |
| COc1ccc(CN2CCC(c3nc4ccc(Cl)cc4[nH]3)CC2)cc1 | 96% |
| O=c1/c(=C/c2ccc(CNS(=O)(=O)c3ccccc3)o2)sc2n1CCN=2 | 74% (active) |

| Structure (SMILES) | GTP binding activity |
| --- | --- |
| O=C(Cc1csc(Nc2nc(=S)[nH]c3ccccc23)n1)NCCCN1CCN(c2cccc(Cl)c2)CC1 | 78% (active) |
| COc1ccc(S(=O)(=O)N2CCOCC2)cc1C(=O)Nc1nc2ccccc2s1 | 72% (active) |
| CCOc1ccccc1N1CCN(C(=O)COc2ccc3c(C)cc(=O)oc3c2)CC1 | 98% |
| COc1ccc(/C=C/C2=CC(C)(C)NC(=S)N2)c(OC)c1 | 96% |
| O=C(NCC1CCCO1)C1CCN(C2CCN(C(=O)C3CCCCC3)CC2)CC1 (stereo not given) | 98% |
| S=C(Nc1ccc(Br)cc1Cl)NC1CCN(Cc2ccccc2)CC1 | 100% |
| Cc1ccc(NC(=S)N(Cc2ccco2)C(C)c2cccs2)cc1 (stereo not given) | 101% |
| COc1ccc(NC(=O)c2c(SC)nsc2SC)cc1 | 100% |
| CCCC(=O)OCC(=O)Nc1cc(Cl)ccc1[N+](=O)[O-] | 92% |
| COc1cc(/C=N/Nc2ccc(C)cc2)cc(Br)c1O | 94% |
| COc1ccc(OC)c(-n2c(=S)[nH]c3cc(C(=O)N4CCCCC4)ccc3c2=O)c1 | 100% |
| COc1ccc(/C=N/NC(=O)C(C)N(c2ccc(OC)cc2)S(C)(=O)=O)cc1 (stereo not given) | 96% |
| Cc1ccc(NC(=O)c2ccc(S(=O)(=O)NCC3CCCO3)cc2)cc1C (stereo not given) | 97% |
| Cc1cc(C(=O)N/N=C/c2ccccc2[N+](=O)[O-])c(C)o1 | 95% |
| COc1ccc(NC(=O)c2cc3nc(-c4ccccc4)cc(C)n3n2)cc1OC | 84% |
| CCCn1c(N)c(C(=O)CSc2nc3ccccc3c(=O)n2-c2ccc(OC)cc2)c(=O)[nH]c1=O | 92% |
| COc1cccc(CNC(=O)Cc2csc(Nc3nc(=S)[nH]c4ccccc34)n2)c1 | 93% |
| CSCCNCc1cn(-c2ccc(F)cc2F)nc1-c1ccccc1C | 100% |
| O=C(Nc1ccc2oc(-c3ccccc3F)nc2c1)c1ccco1 | 96% |
| COc1ccc(NC(=S)NCCN2CCC(C)CC2)cc1 | 100% |
| Cc1ccc(S(=O)(=O)N2CCOCC2)cc1NC(=O)CSc1nnc(N)s1 | 98% |
| NC(=O)Cn1nc([N+](=O)[O-])nc1Oc1ccc(Br)cc1 | 97% |
| COc1c(F)c(F)c(C(=O)O)c(Nc2ccccc2C)c1F | 97% |
| Cc1ccc(N(C(=O)Cc2cccs2)C2C=CS(=O)(=O)C2)cc1Cl (stereo not given) | 100% |
| Cc1ccc(CN2CCC(N3CCC(C(=O)NCC4CCCO4)CC3)CC2)o1 (stereo not given) | 97% |
